Results taken from ChEMBL document CHEMBL1961873, “Compounds: GSK PKIS; Assays: Nanosyn kinase panel” (2012).
Where “and” joins values, the source holds several entries; their conditions need not be identical. Identical values can stand only once.

How the values were obtained:
[1] = biological target: High affinity nerve growth factor receptor (Homo sapiens) (UniProt P04629); settings: at 1 µM;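 also: each value is the mean percent inhibition of TRKA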
[2] = biological target: BDNF/NT-3 growth factors receptor (Homo sapiens) (UniProt Q16620); settings: at 0.1 µM
BDNF/NT-3 growth factors receptor (Homo sapiens), sequence (Q16620 32-822 limits assumed): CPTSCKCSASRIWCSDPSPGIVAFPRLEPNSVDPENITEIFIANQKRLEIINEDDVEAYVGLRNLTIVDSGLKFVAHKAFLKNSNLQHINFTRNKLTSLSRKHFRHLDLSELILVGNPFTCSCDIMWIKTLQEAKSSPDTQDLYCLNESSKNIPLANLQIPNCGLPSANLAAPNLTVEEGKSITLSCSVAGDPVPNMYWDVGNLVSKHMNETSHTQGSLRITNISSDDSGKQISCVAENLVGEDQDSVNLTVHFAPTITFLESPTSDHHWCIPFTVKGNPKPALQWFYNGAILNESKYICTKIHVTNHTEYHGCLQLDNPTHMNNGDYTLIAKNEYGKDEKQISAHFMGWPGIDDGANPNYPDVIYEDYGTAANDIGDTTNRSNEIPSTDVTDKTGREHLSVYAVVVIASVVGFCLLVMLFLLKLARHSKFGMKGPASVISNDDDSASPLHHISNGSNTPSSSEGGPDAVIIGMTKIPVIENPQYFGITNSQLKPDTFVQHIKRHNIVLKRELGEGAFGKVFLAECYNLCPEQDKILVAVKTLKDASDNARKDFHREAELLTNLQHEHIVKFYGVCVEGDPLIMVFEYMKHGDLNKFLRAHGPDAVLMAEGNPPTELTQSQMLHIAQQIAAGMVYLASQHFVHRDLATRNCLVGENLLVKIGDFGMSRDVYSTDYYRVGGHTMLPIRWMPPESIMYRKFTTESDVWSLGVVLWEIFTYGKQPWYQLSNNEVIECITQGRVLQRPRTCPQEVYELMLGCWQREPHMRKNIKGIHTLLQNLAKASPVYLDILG

[3] = biological target: BDNF/NT-3 growth factors receptor (Homo sapiens) (UniProt Q16620); settings: at 1 µM
[4] = biological target: NT-3 growth factor receptor (Homo sapiens) (UniProt Q16288); settings: at 0.1 µM
NT-3 growth factor receptor (Homo sapiens), sequence (Q16288 32-839 limits assumed): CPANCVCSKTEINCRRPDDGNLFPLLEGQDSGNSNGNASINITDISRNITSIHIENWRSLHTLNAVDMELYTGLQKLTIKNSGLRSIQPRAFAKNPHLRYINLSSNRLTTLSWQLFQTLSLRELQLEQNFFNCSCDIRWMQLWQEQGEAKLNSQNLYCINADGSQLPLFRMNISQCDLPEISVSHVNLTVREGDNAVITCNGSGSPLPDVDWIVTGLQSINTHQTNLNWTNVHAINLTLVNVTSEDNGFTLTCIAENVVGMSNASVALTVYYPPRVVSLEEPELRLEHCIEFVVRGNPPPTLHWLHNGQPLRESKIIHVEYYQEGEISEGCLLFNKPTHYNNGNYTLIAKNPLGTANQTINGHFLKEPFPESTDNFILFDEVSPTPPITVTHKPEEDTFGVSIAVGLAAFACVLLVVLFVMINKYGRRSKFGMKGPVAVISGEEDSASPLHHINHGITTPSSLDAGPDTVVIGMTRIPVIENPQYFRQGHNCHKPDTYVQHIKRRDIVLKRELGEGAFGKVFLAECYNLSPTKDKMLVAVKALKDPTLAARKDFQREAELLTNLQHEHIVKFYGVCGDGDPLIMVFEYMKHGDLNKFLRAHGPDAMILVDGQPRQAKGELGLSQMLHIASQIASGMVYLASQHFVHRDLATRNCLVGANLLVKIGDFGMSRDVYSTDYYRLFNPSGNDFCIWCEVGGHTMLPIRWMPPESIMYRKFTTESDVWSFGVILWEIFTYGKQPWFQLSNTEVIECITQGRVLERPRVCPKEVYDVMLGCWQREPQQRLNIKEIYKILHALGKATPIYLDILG

[5] = biological target: NT-3 growth factor receptor (Homo sapiens) (UniProt Q16288); settings: at 1 µM
[6] = biological target: T1, Tyrosine-protein kinase TXK (Homo sapiens) (UniProt P42681); settings: at 0.1 µM
T1 sequence (whole entry): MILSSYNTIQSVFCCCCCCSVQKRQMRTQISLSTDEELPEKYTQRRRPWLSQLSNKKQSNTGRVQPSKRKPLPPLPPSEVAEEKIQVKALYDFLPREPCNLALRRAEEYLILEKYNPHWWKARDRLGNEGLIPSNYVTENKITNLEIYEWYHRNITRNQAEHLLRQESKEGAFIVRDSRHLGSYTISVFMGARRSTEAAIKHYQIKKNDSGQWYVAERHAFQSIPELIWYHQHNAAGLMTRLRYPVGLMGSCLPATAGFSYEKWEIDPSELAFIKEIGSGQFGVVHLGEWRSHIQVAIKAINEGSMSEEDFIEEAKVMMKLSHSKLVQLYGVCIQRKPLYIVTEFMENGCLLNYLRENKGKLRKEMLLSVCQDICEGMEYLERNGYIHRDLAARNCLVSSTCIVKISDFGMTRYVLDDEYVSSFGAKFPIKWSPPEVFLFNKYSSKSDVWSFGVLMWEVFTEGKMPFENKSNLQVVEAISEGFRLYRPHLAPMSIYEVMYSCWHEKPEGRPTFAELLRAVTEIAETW

[7] = biological target: T1, Tyrosine-protein kinase TXK (Homo sapiens); settings: at 1 µM
[8] = biological target: Non-receptor tyrosine-protein kinase TYK2 (Homo sapiens) (UniProt P29597); settings: at 0.1 µM;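 also: each value is a mean of the inhibition readings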
[9] = biological target: T2, Dual specificity protein kinase TTK (Homo sapiens) (UniProt P33981); settings: at 1 µM;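 also: reported figures are mean TTK inhibition at 1 µM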
T2 sequence (whole entry): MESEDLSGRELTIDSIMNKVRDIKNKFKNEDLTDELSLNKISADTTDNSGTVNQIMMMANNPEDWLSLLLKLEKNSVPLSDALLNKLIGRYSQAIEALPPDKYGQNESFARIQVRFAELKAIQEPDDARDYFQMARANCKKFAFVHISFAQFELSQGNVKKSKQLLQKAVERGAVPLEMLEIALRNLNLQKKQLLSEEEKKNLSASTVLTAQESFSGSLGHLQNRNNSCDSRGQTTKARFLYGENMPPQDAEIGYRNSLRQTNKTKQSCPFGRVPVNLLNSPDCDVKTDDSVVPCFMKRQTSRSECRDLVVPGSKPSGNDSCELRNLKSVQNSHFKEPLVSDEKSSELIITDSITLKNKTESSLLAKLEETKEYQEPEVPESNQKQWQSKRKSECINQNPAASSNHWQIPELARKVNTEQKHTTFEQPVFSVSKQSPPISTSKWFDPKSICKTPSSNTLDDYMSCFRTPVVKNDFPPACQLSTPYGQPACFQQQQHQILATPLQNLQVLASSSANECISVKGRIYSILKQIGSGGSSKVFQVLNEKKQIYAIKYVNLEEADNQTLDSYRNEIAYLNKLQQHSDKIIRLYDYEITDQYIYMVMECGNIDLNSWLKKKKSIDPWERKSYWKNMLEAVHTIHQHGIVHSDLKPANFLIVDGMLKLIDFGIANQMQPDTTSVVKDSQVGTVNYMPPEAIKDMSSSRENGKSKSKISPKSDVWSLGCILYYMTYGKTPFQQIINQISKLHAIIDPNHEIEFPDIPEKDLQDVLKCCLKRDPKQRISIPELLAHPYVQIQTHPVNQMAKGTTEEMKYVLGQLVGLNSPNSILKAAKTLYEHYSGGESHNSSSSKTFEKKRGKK

[10] = biological target: T3, Aurora kinase A (Homo sapiens) (UniProt O14965); settings: at 0.1 µM
T3 sequence (whole entry): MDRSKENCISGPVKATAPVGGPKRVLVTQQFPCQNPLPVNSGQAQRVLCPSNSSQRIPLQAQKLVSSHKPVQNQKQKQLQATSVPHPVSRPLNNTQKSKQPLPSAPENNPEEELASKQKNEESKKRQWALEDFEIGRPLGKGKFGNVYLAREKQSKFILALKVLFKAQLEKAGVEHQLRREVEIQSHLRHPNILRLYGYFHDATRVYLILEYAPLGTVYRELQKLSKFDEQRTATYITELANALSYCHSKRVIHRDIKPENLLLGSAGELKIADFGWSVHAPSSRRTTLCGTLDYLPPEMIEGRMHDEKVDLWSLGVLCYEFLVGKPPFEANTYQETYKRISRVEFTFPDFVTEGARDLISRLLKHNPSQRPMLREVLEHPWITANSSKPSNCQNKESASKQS

[11] = biological target: T3, Aurora kinase A (Homo sapiens); settings: at 1 µM
[12] = biological target: Aurora kinase B (Homo sapiens) (UniProt Q96GD4); settings: at 0.1 µM
Aurora kinase B (Homo sapiens), sequence (Q96GD4 whole entry): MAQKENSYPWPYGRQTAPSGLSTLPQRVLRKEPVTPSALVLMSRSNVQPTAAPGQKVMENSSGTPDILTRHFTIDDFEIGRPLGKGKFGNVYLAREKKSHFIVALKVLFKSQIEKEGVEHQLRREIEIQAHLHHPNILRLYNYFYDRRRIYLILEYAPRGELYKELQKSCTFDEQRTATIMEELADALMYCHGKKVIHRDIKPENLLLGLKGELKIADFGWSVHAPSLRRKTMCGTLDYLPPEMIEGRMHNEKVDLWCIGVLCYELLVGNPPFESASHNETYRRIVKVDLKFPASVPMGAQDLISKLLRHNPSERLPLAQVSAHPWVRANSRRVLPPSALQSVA

[13] = biological target: Aurora kinase B (Homo sapiens) (UniProt Q96GD4); settings: at 1 µM
[14] = biological target: T4, Aurora kinase C (Homo sapiens) (UniProt Q9UQB9); settings: at 0.1 µM
T4 sequence (whole entry): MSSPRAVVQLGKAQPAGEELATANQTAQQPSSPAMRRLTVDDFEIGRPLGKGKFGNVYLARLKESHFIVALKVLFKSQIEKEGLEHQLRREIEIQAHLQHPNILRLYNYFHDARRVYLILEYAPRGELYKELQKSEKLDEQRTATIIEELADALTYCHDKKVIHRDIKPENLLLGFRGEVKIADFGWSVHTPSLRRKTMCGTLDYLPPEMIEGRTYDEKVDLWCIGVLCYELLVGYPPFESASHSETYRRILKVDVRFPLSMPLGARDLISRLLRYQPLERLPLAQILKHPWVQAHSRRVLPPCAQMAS

[15] = biological target: T4, Aurora kinase C (Homo sapiens); settings: at 1 µM
[16] = biological target: Serine/threonine-protein kinase 10 (Homo sapiens) (UniProt O94804); settings: at 0.1 µM
Serine/threonine-protein kinase 10 (Homo sapiens), sequence (O94804 whole entry, looked up): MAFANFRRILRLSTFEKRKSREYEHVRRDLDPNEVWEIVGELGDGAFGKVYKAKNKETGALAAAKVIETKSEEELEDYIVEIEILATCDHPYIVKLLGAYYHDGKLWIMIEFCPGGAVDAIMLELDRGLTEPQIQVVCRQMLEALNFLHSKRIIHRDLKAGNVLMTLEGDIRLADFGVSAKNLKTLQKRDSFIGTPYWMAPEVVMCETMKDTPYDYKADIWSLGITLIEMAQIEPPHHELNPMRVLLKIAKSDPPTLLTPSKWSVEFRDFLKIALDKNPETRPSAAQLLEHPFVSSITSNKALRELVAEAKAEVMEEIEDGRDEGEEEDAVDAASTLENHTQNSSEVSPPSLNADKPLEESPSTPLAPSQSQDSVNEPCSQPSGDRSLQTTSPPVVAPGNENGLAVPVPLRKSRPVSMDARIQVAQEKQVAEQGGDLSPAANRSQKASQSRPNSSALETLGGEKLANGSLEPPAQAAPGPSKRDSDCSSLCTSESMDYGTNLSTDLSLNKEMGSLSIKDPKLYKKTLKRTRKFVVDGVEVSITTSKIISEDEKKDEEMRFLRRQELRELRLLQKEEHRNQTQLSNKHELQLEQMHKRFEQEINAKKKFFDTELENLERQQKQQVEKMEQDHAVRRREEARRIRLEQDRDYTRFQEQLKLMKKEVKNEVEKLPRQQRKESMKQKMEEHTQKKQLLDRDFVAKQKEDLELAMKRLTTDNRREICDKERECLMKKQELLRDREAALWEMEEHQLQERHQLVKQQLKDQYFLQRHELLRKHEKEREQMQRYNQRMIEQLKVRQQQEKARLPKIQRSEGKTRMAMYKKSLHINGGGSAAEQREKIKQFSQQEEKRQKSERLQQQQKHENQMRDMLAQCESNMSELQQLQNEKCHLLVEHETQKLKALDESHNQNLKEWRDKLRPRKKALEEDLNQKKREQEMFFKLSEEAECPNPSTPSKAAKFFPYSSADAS

[17] = biological target: Serine/threonine-protein kinase 10 (Homo sapiens) (UniProt O94804); settings: at 1 µM
[18] = biological target: T5, Mitogen-activated protein kinase kinase kinase kinase 2 (Homo sapiens) (UniProt Q12851); settings: at 0.1 µM
T5 sequence (whole entry): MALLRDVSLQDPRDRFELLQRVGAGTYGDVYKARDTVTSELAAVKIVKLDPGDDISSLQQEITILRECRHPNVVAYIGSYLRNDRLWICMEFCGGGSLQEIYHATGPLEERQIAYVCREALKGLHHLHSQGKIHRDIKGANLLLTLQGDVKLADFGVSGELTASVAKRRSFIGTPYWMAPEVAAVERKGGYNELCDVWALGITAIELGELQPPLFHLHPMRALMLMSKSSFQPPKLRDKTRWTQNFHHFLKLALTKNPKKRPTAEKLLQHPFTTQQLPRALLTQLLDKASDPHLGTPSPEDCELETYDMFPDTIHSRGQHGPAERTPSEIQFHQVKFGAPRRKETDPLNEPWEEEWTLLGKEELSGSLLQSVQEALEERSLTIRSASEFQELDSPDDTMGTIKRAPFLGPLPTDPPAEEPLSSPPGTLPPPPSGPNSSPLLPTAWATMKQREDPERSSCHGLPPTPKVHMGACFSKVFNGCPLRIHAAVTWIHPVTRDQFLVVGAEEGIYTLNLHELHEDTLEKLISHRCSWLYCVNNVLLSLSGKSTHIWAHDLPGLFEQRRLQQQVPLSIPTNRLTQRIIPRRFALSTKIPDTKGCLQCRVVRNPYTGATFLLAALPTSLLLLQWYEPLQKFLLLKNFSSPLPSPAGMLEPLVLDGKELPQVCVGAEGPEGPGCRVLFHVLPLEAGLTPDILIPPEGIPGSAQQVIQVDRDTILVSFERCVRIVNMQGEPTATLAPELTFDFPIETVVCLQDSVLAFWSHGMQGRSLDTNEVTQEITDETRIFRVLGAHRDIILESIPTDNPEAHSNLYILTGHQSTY

[19] = biological target: T5, Mitogen-activated protein kinase kinase kinase kinase 2 (Homo sapiens); settings: at 1 µM
[20] = biological target: Mitogen-activated protein kinase kinase kinase kinase 4 (Homo sapiens) (UniProt O95819); settings: at 0.1 µM
Mitogen-activated protein kinase kinase kinase kinase 4 (Homo sapiens), sequence (O95819 2-1239 limits assumed): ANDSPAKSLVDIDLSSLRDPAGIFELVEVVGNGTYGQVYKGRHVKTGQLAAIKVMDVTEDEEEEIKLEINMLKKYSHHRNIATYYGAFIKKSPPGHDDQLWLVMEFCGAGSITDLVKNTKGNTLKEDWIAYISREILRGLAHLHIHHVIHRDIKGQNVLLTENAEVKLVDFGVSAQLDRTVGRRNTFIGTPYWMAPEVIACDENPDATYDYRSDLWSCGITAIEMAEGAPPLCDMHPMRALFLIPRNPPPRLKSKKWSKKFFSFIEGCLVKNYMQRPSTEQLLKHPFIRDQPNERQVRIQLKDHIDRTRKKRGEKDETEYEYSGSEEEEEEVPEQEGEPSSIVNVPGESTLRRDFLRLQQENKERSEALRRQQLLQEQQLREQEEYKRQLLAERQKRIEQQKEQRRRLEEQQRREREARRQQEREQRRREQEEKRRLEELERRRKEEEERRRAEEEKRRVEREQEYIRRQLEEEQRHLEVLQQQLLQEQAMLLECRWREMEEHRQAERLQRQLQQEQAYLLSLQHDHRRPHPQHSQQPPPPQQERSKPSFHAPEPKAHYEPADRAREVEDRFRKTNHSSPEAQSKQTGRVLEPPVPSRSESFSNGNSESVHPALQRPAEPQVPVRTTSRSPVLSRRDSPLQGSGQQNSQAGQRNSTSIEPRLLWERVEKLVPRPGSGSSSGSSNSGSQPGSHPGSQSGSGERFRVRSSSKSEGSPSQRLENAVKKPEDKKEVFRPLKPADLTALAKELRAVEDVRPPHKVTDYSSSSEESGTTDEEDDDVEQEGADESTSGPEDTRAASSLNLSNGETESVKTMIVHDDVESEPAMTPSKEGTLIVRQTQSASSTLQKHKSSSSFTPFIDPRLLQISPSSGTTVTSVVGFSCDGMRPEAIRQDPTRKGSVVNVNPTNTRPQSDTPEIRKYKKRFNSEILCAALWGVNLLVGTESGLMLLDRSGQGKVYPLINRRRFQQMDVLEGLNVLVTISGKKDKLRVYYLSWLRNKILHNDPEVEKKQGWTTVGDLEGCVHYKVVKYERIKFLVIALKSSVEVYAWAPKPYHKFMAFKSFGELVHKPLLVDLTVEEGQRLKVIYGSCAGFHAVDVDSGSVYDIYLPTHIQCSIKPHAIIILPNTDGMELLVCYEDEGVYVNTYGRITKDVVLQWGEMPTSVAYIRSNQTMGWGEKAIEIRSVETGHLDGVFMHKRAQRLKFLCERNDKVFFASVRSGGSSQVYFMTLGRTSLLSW

High affinity nerve growth factor receptor (Homo sapiens), sequence (P04629 33-796 limits assumed): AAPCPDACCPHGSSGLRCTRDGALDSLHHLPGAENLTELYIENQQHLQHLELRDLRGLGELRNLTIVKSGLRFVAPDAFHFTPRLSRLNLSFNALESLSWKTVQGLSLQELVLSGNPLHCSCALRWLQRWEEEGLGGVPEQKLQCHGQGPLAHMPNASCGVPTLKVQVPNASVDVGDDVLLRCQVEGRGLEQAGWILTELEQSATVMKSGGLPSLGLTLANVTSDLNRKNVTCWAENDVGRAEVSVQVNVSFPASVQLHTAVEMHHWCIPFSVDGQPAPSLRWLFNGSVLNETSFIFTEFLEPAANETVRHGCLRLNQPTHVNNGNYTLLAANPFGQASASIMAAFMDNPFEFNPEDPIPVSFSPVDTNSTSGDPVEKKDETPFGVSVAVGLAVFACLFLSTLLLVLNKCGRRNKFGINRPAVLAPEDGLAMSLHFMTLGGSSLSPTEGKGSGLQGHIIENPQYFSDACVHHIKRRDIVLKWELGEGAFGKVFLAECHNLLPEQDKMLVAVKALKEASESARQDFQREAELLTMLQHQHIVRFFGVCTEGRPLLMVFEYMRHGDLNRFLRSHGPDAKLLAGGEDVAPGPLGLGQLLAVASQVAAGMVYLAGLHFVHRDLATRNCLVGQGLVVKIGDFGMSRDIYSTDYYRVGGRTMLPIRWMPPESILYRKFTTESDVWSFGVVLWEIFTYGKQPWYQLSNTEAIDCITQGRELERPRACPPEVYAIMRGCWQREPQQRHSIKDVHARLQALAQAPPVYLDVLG

| SMILES | inhibition [1] | inhibition [2] | inhibition [3] | inhibition [4] | inhibition [5] | inhibition [6] | inhibition [7] | inhibition [8] | inhibition [9] | inhibition [10] | inhibition [11] | inhibition [12] | inhibition [13] | inhibition [14] | inhibition [15] | inhibition [16] | inhibition [17] | inhibition [18] | inhibition [19] | inhibition [20] |
| --- | --- | --- | --- | --- | --- | --- | --- | --- | --- | --- | --- | --- | --- | --- | --- | --- | --- | --- | --- | --- |
| Cc1ccc(-c2cc3c(NC(=O)C4CC4)ncnc3o2)cc1 | 1.15% | 1.73% | 4.58% | 2.91% | 4.4% | 3.92% | 8.76% | -1.91% | 10.2% | 3.75% | 15.8% | 5.78% | 17.5% | 2.4% | 19.2% | 2.34% | 15.1% | 0.9% | 2.12% | 6.07% |
| COc1ccccc1-c1cc(/C=C2\C(=O)Nc3ncc(Br)cc32)cc(Br)c1O | 61.7% | 38.7% | 89.2% | 41.7% | 93.9% | 3.05% | 6.65% | -5.9% | 9.88% | 13.4% | 93% | 12.4% | 57.2% | 7.31% | 87.5% | 5.49% | 5.99% | 0.42% | 5.34% | 5.7% |
| Cc1nnc(-c2cccc(-c3ccc(C(=O)NCC4CC4)cc3)c2)o1 | 1.38% | 2.02% | 4.55% | 3.7% | 3.95% | 2.44% | 3.16% | -5.67% | 0.98% | 1.82% | 7.79% | 3.21% | 3.09% | 1.3% | -4.74% | 6.23% | 7.39% | 1.46% | 3.14% | 7.44% |
| CN1CCC(C(=O)Nc2n[nH]c3nc(-c4ccc(O)cc4)c(Br)cc23)CC1 | 1.2% and 2.04% | 2.51% and 1.42% | 3.32% and 2.74% | 3.04% and 2.59% | 4.91% and 0.79% | -0.5% and 4.86% | -0.68% and 3.3% | -2.31% and 0.31% | 19% and 6.37% | -1.93% and 2.95% | 3.82% and 3.89% | -1.01% and 4.45% | 4.6% and 6.84% | -1.83% and 3.73% | -7.86% and 5.17% | 4.1% and 3% | 13.5% and 9.07% | 4.77% and 3.87% | 24.7% and 19.9% | 7.33% and 2.89% |
| CN1CCN(Cc2ccc(-c3cc4ncnc(Nc5ccc(OCc6cccc(F)c6)c(Cl)c5)c4s3)o2)CC1 | 3.16% and 2.15% | 3.04% and 3.64% | 2.54% and 4.97% | 2.27% and 4.29% | 3.84% and 5.78% | -1.05% and 3.1% | 5.76% and 4.28% | -2.41% and -3.9% | 8.37% and 11.4% | 1.75% and 2.97% | 6.51% and 11.8% | 16% and 13% | 45.6% and 53% | 4.18% and 3.42% | 26.1% and 40.5% | 17.4% and 22.1% | 56.8% and 67% | 2.1% and 1.95% | 13% and 8.01% | 2.96% and 6.93% |
| CS(=O)(=O)Nc1ccc(-c2cc(-c3ccccc3)cc(C(N)=O)c2N)cc1 | 3.74% | 1.96% | 2.61% | 1.09% | 0.08% | 0.48% | 2.13% | -1.8% | 3.01% | 1.29% | 1.71% | 1.93% | 5.23% | 0.13% | 4.66% | 2.01% | 4.84% | -1.83% | 1.34% | 3.1% |
| COc1cccc(Nc2nccc(-c3cnn4ncccc34)n2)c1 | 17.4% | 6.68% | 34.1% | 7.22% | 37.6% | 2.32% | 15.5% | -4.06% | 22.8% | 11.9% | 86.4% | 26.7% | 72.3% | 33.2% | 97.3% | 4.01% | 17.4% | 17.1% | 60.1% | 14.8% |
